40 compounds from PubChem BioAssay can be followed below.

Unmarked numbers belong to inactive results. No stated cut-off is given here; in the data, active means inhibition above about 30%; inactive means the rest.

A short description of the assay: growth suppression of yeast trafficking mutant, preliminary HTS, modulators of trafficking downstream of Golgi apparatus project, 1536-format plate, OD 615 nm (AID 637). The conditions noted are these: yeast transport mutant growth, absorbance 615 nm, 18 h; hits give high values.
For the compound `COc1ccc(C(=O)Nn2c(SCC(=O)NCC3CCCO3)nc3ccccc3c2=O)cc1` (stereo not given), the inhibition was -0.81%.

For `COc1ccc(Cc2nnc3n2N=C(c2cc4ccccc4o2)CS3)cc1OC`, the inhibition is -0.67%.

In the case of `CC1(C)OC(=O)N(c2cccnc2)C1(C)O` (stereo not given), the inhibition was 3.02%.

As to `O=c1/c(=C/c2ccco2)sc2nc(-c3ccccc3Br)nn12`, the inhibition was 1.64%.

Regarding `CC1Cc2ccccc2N1C(=O)CSc1nc2ccccc2n1CC(=O)N1CCOCC1` (stereo not given), the inhibition was 3.77%.

Take `Cc1oc(-c2ccccc2F)nc1CS(=O)(=O)CC(=O)N1CCCCCC1`: the inhibition was -3.28%.

Regarding `O=C(NCc1cccnc1)c1ccc(Cl)c(Cl)c1`, the inhibition was 3.61%.

`COc1cccc(C(=O)Nc2ccc(NC(C)=O)cn2)c1`: the inhibition is -4.92%.

With `CCN(C(=O)CN1CCN(c2ccccc2OC)CC1)c1c(N)n(Cc2ccccc2)c(=O)[nH]c1=O`, the inhibition is -0.16%.

Take `CCOC(=O)n1c(SCC(=O)N(CC)CC)nc2ccccc21`: the inhibition was 1.11%.

For `CCOC(=O)C1CCN(c2c(NC3CCCCCCC3)c(=O)c2=O)CC1`, the inhibition was 0.5%.

In the case of `CCOC(=O)NC(=O)CSc1nnnn1-c1ccc(Cl)cc1`, the inhibition was 0.48%.

As to `COc1cccc(-n2c(C)nc3c(cnn3-c3ccc(Cl)cc3)c2=O)c1`, the inhibition is 4.19%.

Take `CN(CC(O)COCc1cccs1)C1CCCCC1` (stereo not given): the inhibition was 5.57%.

Turning to `O=C(O)CSc1ccc2ccccc2n1`, the inhibition was 5.48%.

Consider `CN(C)Cc1c(O)ccc2oc(Cc3ccccc3)cc12`, for which the inhibition was -2.42%.

For the compound `COC(=O)c1[nH]c(C)c(/C(O)=C2\C(=O)C(=O)N(CCN(C)C)C2c2ccccc2OC)c1C` (stereo not given), the inhibition was -1.5%.

Consider `CC1(C)Cc2c(sc3c2c(=N)n(Cc2ccco2)c(=O)n3Cc2ccccc2)CO1`, for which the inhibition was -1.27%.

With `CCn1nnnc1SCC(=O)N1CCOCC1`, the inhibition was 3.44%.

In the case of `CN(C)c1ccc(C=Nc2ccc(N(C)C)cc2)cc1`, the inhibition is -6.23%.

On to `CCCC(=O)Nc1ccc(OCC(=O)OC)cc1`, for which the inhibition was 0.79%.

Consider `CCn1cc(C(=O)NCCN(C)CCc2ccccc2)c(=O)c2cc(S(=O)(=O)N(C)C)ccc21`, for which the inhibition was 12.6%.

As to `COc1cccc(-c2cc(C(=O)N3CCCc4ccccc43)no2)c1`, the inhibition is -0.83%.

In the case of `O=C(Cn1c(NCCO)nc2ccccc21)c1ccccc1`, the inhibition is 2.7%.

Consider `CCOC(=O)N1CCC(N2C(=O)c3ccccc3C2Nc2cccnc2)CC1` (stereo not given), for which the inhibition was -3%.

On to `CCCCCCNS(=O)(=O)c1ccc(Cl)s1`, for which the inhibition was 22.9%.

For `COC(=O)c1cc(=O)n2c(-c3ccc(OC)cc3)csc2n1`, the inhibition is -0.16%.

As for `COC(=O)/C=c1/s/c(=C(/C#N)C(=O)N2CCOCC2)n(-c2ccccc2)c1=O`, the inhibition is -3.17%.

`CCOc1ccc2[nH]cc(C(=O)N3CCN(CC)CC3)c(=O)c2c1`: the inhibition is 19%.

In the case of `CCCCN(CCCNC(=O)C1CCN(S(=O)(=O)CC)CC1)c1ccccc1`, the inhibition is -6.83%.

As for `COc1ccc(-c2nnn(CCc3nn[nH]n3)n2)cc1OC`, the inhibition was 9.18%.

Take `CCCCC(=NCCO)C1=C(O)C(C(=O)OC)C(C)(C)CC1=O` (stereo not given): the inhibition was -3.81%.

For `COC1CCCCC1NS(=O)(=O)c1ccccc1` (stereo not given), the inhibition was 3.17%.

For `Nc1c(N2CCCCC2)c(=O)[nH]c(=O)n1-c1ccccc1`, the inhibition is -4.33%.

With `O=C(CN1C(=O)CCSc2ccccc21)Nc1ccc2c(c1)OCO2`, the inhibition is -4.13%.

Consider `Cc1cc(C)c2oc(=O)cc(CN3CCOCC3)c2c1`, for which the inhibition is 2.26%.

For `OCc1nc2ccccc2n1CCCOc1ccccc1`, the inhibition was -0.83%.

As to `CC(C)(C)c1ccc2c(c1)OCC(C(=O)O)O2` (stereo not given), the inhibition is -3.65%.

For `O=C1C2C3C=CC(C3=C3CCCCC3)C2C(=O)N1c1ccccc1` (stereo not given), the inhibition was -2.06%.

Take `CCCN1C(=O)c2cc(C(=O)O)ccc2C1O` (stereo not given): the inhibition was 1.48%.
